Test results reported in the supplement of paper PMC11417369.
In all, about 25,000 sequences were measured (“ln(normalized median fluorescence intensity)”: median about 9.3, highest 2% from about 10 on). The list comes from a sample in which the highest values are over-represented; it also holds similar and randomly drawn sequences.

test system: PF3D7_0420300 AP2 domain 1 (GST-tagged); assay: gcPBM binding intensity (ln(normalized median fluorescence intensity)); higher = stronger DNA binding
How it was run: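 GST-tagged P. falciparum DNA-binding domains, expressed in E. coli (about 25 μg on average), were applied for 1 h to an Agilent 4 × 180k array of primer-extended double-stranded 36-bp intergenic genomic probes plus negative controls. The binding buffer was 1× PBS with 1% milk, 0.2 mg/ml BSA, 0.5% salmon testes DNA and 0.03% Triton X-100. Bound protein was detected with Alexa488 anti-GST antibody and scanned at 488 nm. Binding intensity is the highest Masliner-normalised natural-log median intensity across replicate spots of either probe orientation.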

Sequence	gcPBM binding intensity (ln)
ATATAGTAAATTGGTAGTACATAAAATGATTTTATG [XGTACX_site4143]	9.26
TATAATCATATTAAGGGTACATATGTGTAAATATTT [XGTACX_site6018]	9.23
TTAACAAATAAACACACACACACACCCAAAAAAAAA [CACACA_site8068]	10.1
ATAATACAATTTATAACACACACACTATAATACATA [CACACA_site8338]	9.97
AAATTCTTAACCCAACGTACATATAATAAATTCTTA [XGTACX_site8538]	9.1
TTTATTTAATTCATTGCATGTAATTTTTGTGTCCAC [TGCATGCA_site677]	9.21
TACACCCACCAACACACACACACACCCAAAAAAAAA [CACACA_site498]	10.1
AAACAAATAAAATTTATTAAAAAGGTCATATTATTA [CACACA_negctrl_site85]	9.12
AAAAAAAAAAAACATACACACACATATATATATATA [CACACA_site8452]	9.9
TCATTTCACGGACACACACACACAATATATTTCCTT [CACACA_site6023]	10.2
ATGCATATATTTATGTGTACATATATTTGTAGGGGG [XGTACX_site6063]	10.7
GCCATTGTACCATCCACACACATATAAATATGTATA [CACACA_site7303]	9.85
TTATGGTTATACATATGTACATATATATATATATAT [XGTACX_site1494]	9.29
TGTATCCACATATGTACACACATATATCTGTATATG [CACACA_site5668]	9.51
AAAACACCCAAACACACACACACATATATATATATA [CACACA_site9119]	10.1
AGCACCCACCAACACACACACACACCCACCCACCGA [CACACA_site368]	10.3
CATACACATAGACACACACACATATATACCTATATA [CACACA_site6644]	10.1
TATACTTTATATATTTTGTATATATATTTTTTTTAT [TGCATGCA_negctrl_site530]	9.34
AAAAATGTAAAGTGCGTGCACAAAATATTTGGAAAA	9.27
AAAAAAAACAAACACACACACAAATATTTATATATT [CACACA_site436]	10.1
AATATAAAAATGTTTACACACACACGGAAATATATT [CACACA_site7226]	10.1
TGTTTGTAATTATGTATGCACTTTTTTGTATGTGTG [GTGCAC_site9668]	9.58
TTAATTTTTAGAAGAACACACACATATATATTATGA [CACACA_site7969]	9.59
AACAAAATTGAAGGAACACACATACAGATATATATA [CACACA_site4264]	9.81

Sequence	gcPBM binding intensity (ln)
GACCCCATATACATATGTACATACATAATATATATA [XGTACX_site1817]	9.57
TATAAAAATATATGCACACAAATAAAAAATTATATA [CACACA_site3629]	9.44
ATATATATATATGTATGTACATATTTTTTTTAACAC [XGTACX_site8475]	9.24
TATTTATTTTTTTTTGTGCACTTAATATAATCTTAC	9.24
CATACACCCCAACACACACACACACCCATATATAAT [CACACA_site8097]	10.4
TTTATTTATTAATACACACACACACCCAGACAAAAT [CACACA_site4292]	10.2
TTTTTTTTTTTTGTCACACATATGGAATATATCTAT [CACACA_site5899]	9.26
TGCAACAAAATAAACACACACACACCCCCACAAAAA [CACACA_site3388]	10.3
ATTTAATTTTTTTTTAAACACACATTTTTTTATTTA [CACACA_site8880]	9.36
TTGCTTATTAAATGGGGTACATTATATATATATATA [XGTACX_site2515]	9.49
ATTCTAATTAGTAAAGTGCAGATAAAATGATGCCCT [GTGCAC_site9578]	9.08
ATTATATATATTTATGCACACAAAATATATTATATA [CACACA_site9244]	9.29
TATTTATTAAAACACACACACACACCGACAAAATAA [CACACA_site4293]	10.1
ATCCTACTATGTTATACACACAATTACTTTTTTCTC [CACACA_site3712]	9.86
ACATAAAAATTATGCACACTTAATAAAGCGAAATGT [CACACA_site3183]	9.45
GCCTATATGTTTAGTTGTACTCCTAATATTATTTGT [XGTACX_site6060]	9.75
AATAAAGCAATAAATACACACATATATATATATATA [CACACA_site2934]	9.31
AAAAATATGAAGACACAATATAGAAATAAAAATATA [XGTACX_negctrl_site244]	9.44
GTATAATATGAACACACACACACACCCAAAAAAAAA [CACACA_site5152]	10.2
TATATATATATAGGTTGTACATTTTGATGTTTACGT [XGTACX_site5503]	9.42
AAAACTTTTTTAACAGAAAAATAGGGATACAATATA [CACACA_negctrl_site1708]	9.35
CATATATAGATATATACACACATACATACATACATA [CACACA_site7748]	9.59
AAAAAACAGACATACACACACACACCCATATATATA [CACACA_site3392]	10.2
